# Pf growth 96h = inhibits malaria parasite growth, 96 h. Potency, µM (series often up to 28.7 µM), without a hit: at the top dose activity change, negative = inhibition, hits mostly inhibitors. P. falciparum luciferase reporter growth, 96 h. 320,000 compounds, 6.9% hits. AID 504834; further: potency means the concentration at half of the fitted maximal effect; on the % scale 0 is the no-effect control and ±100 the full control effect
#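 Parasite growth measured via integrated firefly luciferase reporter in P. falciparum. Infected erythrocytes at 2% hematocrit, 0.05% parasitemia final were treated 96 hours at 37 C under 5% CO2, and luminescence was read.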
# Sm TGR block = inhibitors of Schistosoma mansoni thioredoxin glutathione reductase; Q962Y6; purified TGR, DTNB reduction, TNB absorbance 405 nm; Potency, µM (titrated, usually from 114 µM), for inactives: at the top dose activity change, negative = inhibition, hits mostly inhibitors; 360,000 compounds, 3% hits; AID 485364; further: potency means the concentration at half of the fitted maximal effect; on the % scale 0 is the no-effect control and ±100 the full control effect; nearly all actives have a fitted effect of over 60% in size
#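 Kinetic colorimetric format: TGR-catalysed, NADPH-driven DTNB reduction monitored via TNB absorbance. Enzyme dispensed at 20 nM; compound exposure 15 min at room temperature before reaction start.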
# SARS PLP yeast = inhibitors of SARS-CoV papain-like protease in yeast. 330,000 compounds, 0.19% hits. Potency, µM (top dose mostly 32.9 µM), without a hit: at the highest dose activity, positive = growth rescue, hits mostly activators. S. cerevisiae expressing SARS-CoV PLpro, growth rescue; calls by dose curve; further: potency means the concentration at half of the fitted maximal effect; 0% is about no effect; nearly all actives have a fitted effect of over 55% in size
# HCMV inh = inhibitors of human cytomegalovirus; HFF cells, HCMV-luciferase reporter, 72 h; stronger effect = lower value; activity change, negative = inhibition, % at 57.5 µM; 410,000 compounds, 4.5% hits; in the data active means activity change below about -60%; inconclusive means no clear call, values can overlap the other calls; inactive means above about -39%; further: on the % scale 0 is the no-effect control and ±100 the full control effect
#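 Inhibition of viral replication was scored as loss of reporter luminescence in HFFs infected with HCMV-luciferase (MOI 1 PFU/cell) for 72 h; compounds tested at 2 doses, normalized to buffer and Salinomycin controls.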
# HCV inhibitor = inhibitors of hepatitis C virus infection. Huh7.5.1 HCVcc-Cre infection, luciferase reporter, 44 h. Potency, µM (top dose mostly 41.8 µM), for the others: at the highest dose activity change, negative = inhibition, hits mostly inhibitors. 340,000 compounds, 3.4% hits. AID 651820; further: potency means the concentration at half of the fitted maximal effect; on the % scale 0 is the no-effect control and ±100 the full control effect
#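 Compounds are dispensed onto cells plated 4 h earlier at 1,000 per well, with HCVcc-Cre virus (about 0.5 moi) added next. Following 44 h of culture, luminescent signal is measured for 15 sec after 15 min with substrate at room temperature.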
# Pf growth 48h = P. falciparum growth inhibition at 48 hours (one generation); 310,000 compounds, 5.9% hits; Potency, µM (highest dose often 28.7 µM), without a hit: top-dose activity change, negative = inhibition, most hits filed as inhibitors; P. falciparum luciferase growth in erythrocytes, 48 h; further: potency means the concentration at half of the fitted maximal effect; on the % scale 0 is the no-effect control and ±100 the full control effect
#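 Parasite viability was followed by luminescence of a genomically integrated firefly luciferase. Cultures held 0.1% parasitemia at 2% hematocrit (final), incubated under 5% CO2 at 37 C.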
# An asterisk follows results filed as active; ? = inconclusive; . = no result given; [ ] = another dose, or the depositor's remark. Compounds with a hit are over-represented: about 15% of the library has one in this group of screens. Unless noted, the call rests on the fitted dose curve; in most records, active means well fitted curve in the direction sought with a large enough effect; inconclusive means small, poorly fitted or top-dose-only effect, or another doubt; inactive means no such curve, though single readings can be large; an effect the other way counts as inactive or inconclusive.
SMILES,Pf growth 96h,Sm TGR block,SARS PLP yeast,HCMV inh,HCV inhibitor,Pf growth 48h
CCC[C@H](CN[C@@H](CNC)[C@H](C)O)NCCc1ccc(OC)cc1,?,-6%,0%,1,-15%,-28%
COCCN1C[C@@H](CO)O[C@@H](n2cnc3c(N4CCCC4)ncnc32)C1,.,.,.,11,.,.
Cn1c(=O)n(Cc2ccccc2)c(=O)c2c1nc1n2CCCN1CCc1ccccc1,3.3µM*,-1%,-14%,-13,?,.
CCOC(=O)CC1C(=O)NCCN1Cc1ccc(OC)c(OC)c1 (stereo not given),10µM*,11%,0%,-4,17%,0%
Cc1nnc(SCC2=C(C(=O)O)N3C(=O)C(NC(=O)Cc4ccccc4)C3SC2)s1 (stereo not given),-14%,13µM*,-3%,0,19%,-20%
O=C1NC(=S)N(C2CC2)C(=O)/C1=C/c1ccc2c(c1)CCN2CCCCl,31%,?,-19%,35,17%,18%
CS(=O)(=O)NCCNc1ccc(Cl)cc1[N+](=O)[O-],0%,4%,1%,10,2%,7%
Cc1cc(C)nc(NNS(=O)(=O)c2ccc(F)c(Cl)c2)n1,1%,3%,-11%,-10,-3%,?
CCc1sc(C(=O)Nc2ccc3c(c2)OCCO3)cc1Br,.,.,.,30,.,.
CC1(C(=O)Nc2cccc3cccnc23)CCN1Cc1ccc(-c2ccccc2)o1 (stereo not given),.,.,.,26,.,.
O=C(c1cc(COc2c(F)cccc2F)on1)N1CCC(c2ccncc2)CC1,?,3%,-1%,-84*,5µM*,?
C=CCC1(C)C(=O)N(c2ccccc2)c2ccccc21 (stereo not given),?,5%,3%,-30,1%,-10%
CCn1c(SCC(=O)Nc2cccc(F)c2)nc2c(c1=O)SC(C)C2 (stereo not given),2.6µM*,-1%,10%,0,?,4.1µM*
COc1ccccc1-c1nnc(C2CCN(S(=O)(=O)c3ccccc3)CC2)o1,.,34%,.,-12,.,.
Fc1ccc(-c2csc3ncnc(Cl)c23)cc1,?,-14%,13%,?,10%,0.23µM*
Cc1cccc(N2C(=O)CC(Sc3nc(-c4ccccc4)c4cc(Cl)ccc4n3)C2=O)c1 (stereo not given),178%,3%,-9%,-10,?,-1%
COC(=O)/C=c1\sc2ncnn2c1=O,?,1.4µM*,-5%,3,10%,18%
O=C(OCn1ncc(Cl)c(Cl)c1=O)c1ccc(C(F)(F)F)cc1,18%,0%,-24%,-86*,10µM*,31%
COc1cccc(/C(O)=C2/C(=O)C(=O)N(CCCN(C)C)C2c2cccc(Cl)c2)c1 (stereo not given),.,-21%,-6%,.,.,13%
COc1cccc2cc(-c3cc(=O)oc4cc(C)c(OCC(C)=O)cc34)oc12,-6%,-4%,13%,24,?,19%
S=C1NCCc2ccccc2C1c1ccccc1 (stereo not given),?,-2%,-3%,32,-7%,8.3µM*
O[C@H]1CN(CC2CCCCC2)[C@@H](c2ccc(Cl)cc2)C[C@@H]1n1cc(C2CC2)nn1,.,.,.,-71*,.,.
CO[C@H]1C=C2CCN(C)[C@H]2C2c3cc4c(cc3C(=O)O[C@@H]21)OCO4 (stereo not given in full),135%,-17%,.,-63*,-2%,10%
COc1cc(CN2CCc3ccc(NC(=O)CCc4ccccc4OC)cc3C2)ccc1O,-14%,13µM*,-3%,-10,?,5.2µM*
O=C1NCCCC2c3c(cc(Br)c(O)c3Br)OC12N1CCOCC1 (stereo not given),?,40µM*,6%,-14,9%,2%
SMILES,Pf growth 96h,Sm TGR block,SARS PLP yeast,HCMV inh,HCV inhibitor,Pf growth 48h
O=C(CN1CCCCCC1)Nc1nc2ccccc2s1,.,.,.,72,-17%,.
O=C1CCC(C(=O)N2CCCCO2)CN1Cc1cccc(F)c1 (stereo not given),?,-14%,-5%,-28,6%,8%
CCc1ccc(Nc2n[n+](-c3ccccc3)c(-c3ccc(N(CC)CC)cc3)s2)cc1,3.3µM*,-23%,-6%,-93*,11µM*,?
COc1ccc(N2C(=O)CC(c3ccccc3)CC2=O)cc1,64%,5%,4%,?,5%,37%
CN1CCN(c2ccc(C(=O)c3ccc(Br)cc3)cc2[N+](=O)[O-])CC1,-2%[5.75 µM],1%,-3%,-68*,10µM*,-16%
COCCn1nnnc1CN1CCC(Cc2ccccc2)CC1,2.6µM*,2%,9%,-15,5%,-15%
CCN1CCN(C(=O)c2cc3c(s2)-c2ccccc2S(=O)(=O)C3)CC1,-22%,-1%,-4%,39,12%,5%
COc1ccc(-c2sc3cc4c(cc3c2-c2ccc(OCCN3CCOCC3)cc2)OCO4)cc1,.,.,-5%,12,-49%,.
Cc1ccc(Oc2nc3ccccc3n3cccc23)cc1,7%,-3%,0%,-25,7.9µM*,-23%
COC(=O)c1nc(NC(=O)c2ccccc2Br)n[nH]1,4%,7%,2%,25,5%,0%
c1ccc(C[n+]2cccc3c4ccccc4ccc32)cc1,11%,-7%,-1%,-94*,?,0.074µM*
Cc1ccc(SC(C)C(=O)O/N=C(\N)c2ccncc2)cc1 (stereo not given),?,40µM*,-6%,-15,?,?
CCN(CC)CCCNC(=O)c1cc2cc(Cl)ccc2nc1N,.,.,.,-26,.,.
COCCCNCCCOc1ccc(Cl)cc1Br,?,7%,-7%,-5,13µM*,?
CC(C)c1nc2ccccn2c1NC1CCCCC1,224%,1%,2%,-25,2%,15%
CS(=O)(=O)N(CC(=O)N/N=C/c1ccco1)c1ccccc1Br,-9%,-7%,-7%,-22,-1%,16%
CC1CC(C)CN(C(=O)COC(=O)c2ccc(Cl)nc2)C1 (stereo not given),15%,-1%,3%,-37,14%,-12%
O=C(NCc1ccc2c(c1)OCO2)c1ccc(N2C(=O)C3CCCCC3C2=O)cc1 (stereo not given),.,-7%,-1%,.,-6%,3%
CN(C)c1ccc(/C=C(/NC(=O)c2ccccc2)C(=O)N/N=C/c2ccc([N+](=O)[O-])c(O)c2)cc1,5.2µM*,-21%,-2%,-7,?,13µM*
